Measurements published in PubChem BioAssay AID1159606 (Sanford-Burnham Center for Chemical Genomics, 2016).
Values joined by “and” are separate entries in the source; they are usually repeats but may differ in a detail not shown here. Identical values can stand only once. The campaign covered roughly 360,000 compounds. About 7,300 (2%) were called active. Cut-off read from the data, not from the text of the source: active = inhibition above about 50%; inactive = the rest. The sample as a whole holds a higher share of actives than the screen did.

Test: blockers of TWEAK-induced Fn14 reporter activity – luciferase reporter cells, uHTS, primary screen (AID 1159606)
Conditions: TWEAK-stimulated Fn14 reporter cells, luciferase luminescence, 8 h; at 10 µM; active compounds read high

inhibition, active:
Oc1c(Br)cccc1/C=N/Nc1c(F)c(F)c(F)c(F)c1F 71.5%
COc1cncc(-c2cnc3sc(NCCc4ccccn4)nn23)c1 64.8%
CCCSc1nc2c(c(=O)n(C)c(=O)n2C)n1Cc1ccc(C)cc1 68.3%
COc1ccc(/C=N/Nc2ncnc3sc4c(c23)CCCC4)cc1O 91.4%
Nc1ccccc1SC(C[N+](=O)[O-])c1ccccc1 (stereo not given) 61.3%
CCOC12CC(C)(C)CC(C)(CC3=C1C(=O)CC(C)(C)C3)C2 (stereo not given) 76.6%
O=C(Nc1ccc(CSc2ccccc2)cc1)c1ccc(CN2CCOCC2)cc1 62.3%
COc1ccc(NC(=S)SC)cc1OC 68.3%
CC1CCN(C(=O)c2ccc(S(=O)(=O)Cc3cc(F)ccc3F)c([N+](=O)[O-])c2)CC1 83.4%
CN1OC[C@@H]2CN(S(=O)(=O)c3cccc(C(F)(F)F)c3)[C@H](c3ccc(-c4cc5ccccc5o4)cc3)C[C@@H]21 62.2%
CC(C)(CCl)C(=O)Nc1ccc(Sc2ccc(F)cc2)cc1 60.9%
Cc1onc(-c2ccccc2)c1-c1nnc(COC(=O)c2ccc(N(C)C)cc2)o1 54.4%
CC1(C)CCSC(/C=C/c2ccccc2)=N1 71.7%
OCCNc1nc(Nc2ccc(Cl)c(Cl)c2)nc2ccccc12 84.3%
Cc1cccc(-n2ncc(Cl)c(Cl)c2=O)c1 94.7%
CSc1nnc(NC(=O)c2nc(S(=O)(=O)Cc3ccc(C)cc3)ncc2Cl)s1 92%
Cc1cc(C)c(C)c(S(=O)(=O)N[C@@H](C)C(=O)OC(C)C(=O)NC(N)=O)c1C (stereo not given in full) 53.7%
COc1ccc(C(=O)/C=C/Nc2ccccn2)cc1 97.4%

inhibition, inactive:
COc1ccc(-c2c(C)cc3oc(=O)cc(-c4ccccc4)c3c2C)cc1F -37%
CCc1ccccc1OCC(=O)Nc1nnc(C2CC2)s1 -23.1%
C=CCNc1nnc(SCC(=O)N2CCCCC2)c2ccccc12 16.3%
O=C(NCc1cccc(C(F)(F)F)c1)c1ccc2sc(COCCO)nc2c1 -7.3%
Cc1ccc(S(=O)(=O)N2CCC(=O)N([C@H](COCc3ccccc3)C(C)C)CC2)cc1 -20.6%
COc1ccc(NC(=O)CSCc2ccc([N+](=O)[O-])cc2)cc1OC 6.35%
Fc1ccc(/C=N/n2c(COc3ccccc3)n[nH]c2=S)cc1 -16.7%
O=C(CCc1ccccc1)Nc1nn[nH]n1 -6.61%
O=C(CNS(=O)(=O)c1cccc(C(F)(F)F)c1)Nc1ccccc1F -3.29%
Cc1ccc(N(CC(=O)NC2CCCCC2)C(=O)CCCC(=O)Nc2ccccn2)c(C)c1 -5.23%
O=C(Nc1cccc(NC(=O)c2ccccc2[N+](=O)[O-])c1)c1ccccc1Cl -3.52%
C[N+](C)(C)CCNC(=O)c1c[nH]c2ccccc12 -3.99%
O=C1C(Sc2cccc(F)c2)=C[C@@]2(O)CC[C@@H](O)[C@]1(Sc1cccc(F)c1)[C@H]2O 31.5%
CC(C)C[C@@H](COCc1ccc(Cl)cc1)N1CCN(C(=O)c2ccc(Cl)cc2Cl)CCC1=O -5.63%
CNC(=O)C(NC(=O)c1ccccc1)=C(C)C 4.65%
CCCC(CCC(=O)OC)(C(=O)OCC)c1csc(N)n1 (stereo not given) -16.1%
O=C(NC1CCCCC1)n1c(=O)oc2cc(S(=O)(=O)N3CCCCC3)ccc21 -2.85%
CC1=C(C)CC2C(=O)N(c3cccc4ccccc34)C(=O)C2C1 (stereo not given) 11.9%
CCCCC(O)C1=C[N+](=O)CC=C1 (stereo not given) 39.5%
COc1ccc(OC)c(-c2csc(NC(=O)C3=NNC(=O)CC3)n2)c1 -2.91%
CSc1ncccc1C(=O)Nc1ccc(C)cn1 1.24%
CNS(=O)(=O)c1cccc(C(=O)NCC2CCCCC2)c1 -15.5%
COC(=O)c1cc(NC(=O)Cc2ccccc2[N+](=O)[O-])ccc1Cl -1.56%
O=C(NCc1ccc2c(c1)OCO2)c1cc([N+](=O)[O-])ccc1N1CCOCC1 9.16%
CCCCOC(=O)c1ccc(NC(c2ccc(C)cc2)P(=O)(OC)OC)cc1 (stereo not given) 4.7%
CCCn1c(N)c(N(CCOC)C(=O)C2CCCC2)c(=O)[nH]c1=O -6.44%
COc1ccc(C(=O)N2CCCCC2c2cc(C(=O)Nc3ccccc3)no2)cc1 (stereo not given) -7.61%
CCOC(=O)[C@H]1[C@H]2COc3ccc(C)cc3[C@@H]2N2C(=O)CN(Cc3ccc(F)cc3)C(=O)[C@@]12C -5.2%
Cc1ccc(Cc2c(-c3ccco3)nc3ccc(Cl)cn23)cc1 48.4%
Cc1ccc(NC(=O)c2ccco2)cc1 -27.8%
CC1CCC(NC(=O)CN(C)S(=O)(=O)c2ccc3c(c2)c(=O)n(C)c(=O)n3C)CC1 (stereo not given) -18.7%
CN1c2ccc([N+](=O)[O-])cc2C(C)(C)C12C=Cc1cc(C(=O)O)ccc1O2 (stereo not given) 0.62%
COc1cccc(-c2nc3nc(C)cc(C)n3c2NC2CCCCC2)c1 -20.7%
CCc1nc2ccccc2c(C(=O)NCc2ccc(OC)cc2)c1C -1.16%
CC1Cc2ccccc2N1S(=O)(=O)c1c(N)n(C)c(=O)n(C)c1=O (stereo not given) -4.11%
COC(=O)[C@]12CCCCC=C1N(Cc1ccco1)C(=O)[C@H](CC(=O)NCC1CCCCC1)C2 -2.8%
O=C(CCCN1C(=O)C(c2ccccc2)Oc2cccnc21)Nc1ccccc1Br (stereo not given) -8.78%
O=C(COC(=O)c1ccc(NS(=O)(=O)c2cccs2)cc1O)Nc1ccc(F)cc1 1.2%
CC1(C)SC2C(NC(=O)COc3ccccc3)C(=O)N2C1C(=O)O (stereo not given) 1.61% and -29.2%
O=C(OCC(=O)N1CCOCC1)c1ccc(N2CCOCC2)c([N+](=O)[O-])c1 -16.3%
CCOCCCN(C)C1CCN(C(=O)c2oc3ccccc3c2NC(=O)Cc2cccc([N+](=O)[O-])c2)CC1 -1.52%
Cc1cccc(/C(N)=N/OC(=O)c2ccccc2Cl)c1 31.2%
CCOC(=O)Cc1csc(NC(=O)CN(C)S(=O)(=O)c2ccc3c(c2)CCC(=O)N3)n1 1.66%
C=CCC[C@@H](CCCCC)OC(=O)/C=C/[C@@H](O)[C@H](O)C[C@H](O)CC=C 2.81%
Cc1ccc(CN(CC(=O)NCC2CCCO2)S(=O)(=O)c2ccc(C)cc2)cc1 (stereo not given) 5.7%
COCCN(C(=O)C(C)C)c1nnc(-c2ccc(C(C)(C)C)cc2)s1 -18%
CCOC(=O)[C@]12CCC=C1N(Cc1cccc3ccccc13)C(=O)[C@H](CC(=O)NCc1cccc(C(F)(F)F)c1)C2 13.4%
O=C(Nn1cnc2ccccc2c1=O)c1ccc(F)cc1Cl -23.3%
COc1cc(N2C(=O)c3ccccc3C2=O)c(Cl)cc1C(=O)OCC(=O)N1CCOCC1 16.7%
CC1Cc2[nH][nH]c(=O)c2C(C2CC2)O1 (stereo not given) 4.07%
CCCCCc1ccc(-c2ccc(OCC)cc2)nc1 -9.17%
O=c1[nH]c(/C=C/c2cccc(Br)c2)nc2ccccc12 -14.4%
CCCS(=O)(=O)Nc1ccc(-c2cn3c(n2)SCC3)cc1 -17.6%
CC(C)c1ccc(/C=C2\NC(=O)NC2=O)cc1 18.4%
CCc1ccccc1OCC(=O)Nc1ccc2c(c1)OCCO2 -1.57%
CC1Cc2[nH][nH]c(=O)c2C(C2CCCC2)O1 (stereo not given) -6.62%
COc1cccc(CN2C(=O)CCC2(C)C(=O)NC2CCCCCC2)c1 (stereo not given) 9.99%
O=C(C1CCC1)N1CCN(S(=O)(=O)c2ccc([N+](=O)[O-])cc2)CC1 4.46%
COc1ccc(N2CCN(C(=O)CNS(=O)(=O)c3ccc(C)c(C)c3)CC2)cc1 4.34%
CCc1nc2ccc(C(=O)Nc3ccc(OC)c(OC)c3)cn2c1N(C)C(=O)c1cccc(OC)c1 -18.4%
Cc1nnc(NC(=O)CSc2nccn2-c2cccc(C)c2C)s1 12.7%
CCCn1c(N)c(C(=O)CSc2nnc(Cc3cccs3)n2C2CC2)c(=O)[nH]c1=O -4.97%
O=C(Nc1cccc(Cl)c1)C1CCCN(c2cnccn2)C1 (stereo not given) -12.7%
Cc1ccc(N2C(=O)CN=C2Nc2nc(C)cc(C)n2)cc1 4.62%
CC(C)C(=O)N1CCC2(CC1)Oc1ccc(F)cc1C(=O)C21CC(c2ccccc2)=NO1 (stereo not given) -32.9%
COc1cccc(CNC(=O)[C@@H]2CCCN2C(=O)[C@@H]2CCCN2C(=O)c2ccccc2)c1 17.3%
CC(C)(C)Oc1ccccc1Nc1nc(NCCO)nc(N2CCCC2)n1 -8.68%
COC(=O)c1ccccc1Oc1c(F)c(F)nc(N2CCOCC2)c1F -14.1%
O=C(Nc1ccccc1C(=O)N1CCOCC1)c1ccc(Cl)cc1 -5.43%
COc1cc(-c2nnc(Cn3cc(C(F)(F)F)ccc3=O)o2)cc(OC)c1OC -25.3%
Cc1c(NC(=O)c2cc(-c3ccc(Br)cc3)on2)c(=O)n(-c2ccccc2)n1C 10.9%
Cc1ccc2nc(SC(C)C(=O)NCc3ccco3)[nH]c2c1 (stereo not given) 46%
